Measurements from PubChem BioAssay.
Values joined by “and” are separate entries in the source; they are usually repeats but may differ in a detail not shown here. Identical values can stand only once. Some structures have more than one record in an assay (separate samples or runs), and their calls can disagree. Active and inactive are the calls of the source. Cut-off read from the data, not from the text of the source, unless noted: active = parasite load remaining mostly below about 12% (no sharp cut-off); inactive = mostly above about 10%.

Tests used:
[1] = P. berghei load reduction in hepatocytes – cell-based, HepG2, luciferase luminescence, HepG2 viability, primary screen (AID 624349);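 note: 100% = mean of DMSO negative control wells on the same plate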; settings: P. berghei liver stage in HepG2, luciferase luminescence, concentration not given here; parasite load remaining: stronger effect = lower value; viability: measured here: HepG2 viability without parasites
[2] = Wnt pathway potentiators raising nuclear beta-catenin – imaging, WNT3A-conditioned medium, mouse C2C12, NPC library, primary screen (AID 1117326; in the data active = nuclear beta-catenin stimulation mostly above about 4.2%, no sharp cut-off; inactive = mostly below about 10%; note: reference of the scale not given here); settings: stronger effect = higher value
[3] = stimulators of insulin release from INS-1E, primary screen, cell-based, 5 mM glucose, NPC library (AID 1117329;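 active = compound raises insulin release from rat beta cells at 5 mM glucose, no numeric limit stated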; note: reference of the scale not given here); settings: rat INS-1E insulin secretion, at 10 µM, stronger effect = higher value
[4] = growth inhibition of GSK3B-pretreated HCT116 cells – cell-based, CellTiter-Glo, 0.2 to 20 µM (AID 1117336;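 active = compounds lowering colon cancer cell viability after pretreatment blocking the GSK3B kinase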); settings: HCT116 viability after GSK3B inhibitor, at 20 µM, stronger effect = higher value
[5] = inhibition of endothelial tube formation, primary screen, imaging, VEGF stimulated, CD31 staining, tube area, NPC library (AID 1117340;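 active = compound that reduces growth-factor-driven endothelial tube area in a mixed cell culture, no cutoff stated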); settings: VEGF-stimulated ADSC/ECFC co-culture, at 10 µM, stronger effect = higher value
[6] = GLP1 release stimulators, primary, NCI-H716, NPC library (AID 1117341;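 active = compound raises GLP1 secretion from the human gut endocrine cells, with no numeric limit stated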; note: reference of the scale not given here); settings: NCI-H716 cells, at 10 µM, stronger effect = higher value
[7] = HCT116 colon cancer cell growth inhibition, primary screen, CellTiter-Glo luminescence, NPC library (AID 1117342;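 active = compounds that lower survival of HCT116 colon cancer cells in the luminescence readout, no numeric limit stated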); settings: at 20 µM (top of the series)
[8] = reduced SW480 viability measured with CellTiter-Glo, NPC library, primary (AID 1117343;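 active = compounds that lower viability of the colon cancer cells in the luminescence readout, with no numeric limit stated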); settings: CellTiter-Glo luminescence; at 20 µM (top of the series)
[9] = NPC library primary testing for decreased DLD-1 cell viability via CellTiter-Glo (AID 1117346;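 active = compounds that lower survival of DLD-1 colon cancer cells in the luminescence readout, no cutoff given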); settings: DLD-1 viability, CellTiter-Glo luminescence; at 20 µM (top of the series)
[10] = molecular target: 6-phosphogluconate dehydrogenase, decarboxylating (Homo sapiens) (UniProt P52209); experiment: inhibition of human phosphogluconate dehydrogenase – biochemical, recombinant enzyme, NADPH absorbance, primary screen (AID 1159550;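 active = at least 20% inhibition of 6-phosphogluconate dehydrogenase activity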); settings: recombinant 6PGD, NADPH absorbance 341 nm; at 10 µM; stronger effect = higher value
Sequence of 6-phosphogluconate dehydrogenase, decarboxylating (Homo sapiens) (P52209 whole entry, looked up): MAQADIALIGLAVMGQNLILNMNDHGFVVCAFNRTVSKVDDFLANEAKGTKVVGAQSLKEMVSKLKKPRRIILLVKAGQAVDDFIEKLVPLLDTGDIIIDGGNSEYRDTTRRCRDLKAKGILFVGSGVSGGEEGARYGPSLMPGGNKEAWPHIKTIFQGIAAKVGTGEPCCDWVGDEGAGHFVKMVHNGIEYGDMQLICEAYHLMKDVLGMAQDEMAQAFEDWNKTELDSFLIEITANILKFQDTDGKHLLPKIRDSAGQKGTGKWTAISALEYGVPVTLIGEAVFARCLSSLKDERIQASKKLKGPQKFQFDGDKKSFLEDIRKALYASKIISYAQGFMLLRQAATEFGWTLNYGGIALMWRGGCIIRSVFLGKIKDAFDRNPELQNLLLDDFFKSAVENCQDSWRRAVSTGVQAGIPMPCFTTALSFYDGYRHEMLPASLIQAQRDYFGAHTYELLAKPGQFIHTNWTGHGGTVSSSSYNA

Row | Compound | parasite load remaining [1] | viability [1] | nuclear beta-catenin stimulation ([2]; at 10 µM) | nuclear beta-catenin stimulation ([2]; stimulation, at 2 µM) | insulin secretion stimulation [3] | viability decrease [4] | tube area decrease [5] | GLP1 secretion stimulation [6] | inhibition of viability [7] | viability decrease (inhibition) [8] | viability decrease (inhibition) [9] | inhibition [10]
1 | CC(C)N=C(N)/N=C(\N)Nc1ccc(Cl)cc1 | 38.3% (inactive) and -0.12% (active) | 66.1% and 93.4% | 1.1% (inactive) | 0.3% | -3.1% (inactive) | 14.7% (inactive) | 1.9% (inactive) | 5.1% (inactive) | 13.5% (inactive) | 67.6% (active) | 27.1% (inactive) | 2.42% (inactive)
2 | CC(C)(C)CC(C)(C)c1ccc(O)c(Cc2ccc(Cl)cc2Cl)c1 | 157% (inactive) | 83.5% | 0.1% (inactive) | 6.3% | 4.4% (active) | 99.3% (active) | 108% (active) | 117% (active) | 100% (active) | 120% (active) | 102% (active) | -15.2% (inactive)
3 | CCN(CC)C(=O)c1cccc(C)c1 | 18.9% (inactive) | 97.4% | 6.1% (inactive) | 3.9% | 5% (inactive) | 3.4% (inactive) | -44.2% (inactive) | 2.9% (inactive) | -3.2% (inactive) | -14.3% (inactive) | 12.4% (inactive) | 9.21% (inactive)
4 | COc1ccc2cc1Oc1ccc(cc1)C[C@H]1c3c(cc4c(c3Oc3cc5c(cc3OC)CCN(C)[C@@H]5C2)OCO4)CCN1C | 105% (inactive) | 82.3% | 64.7% (active) | 7.1% | 5.5% (inactive) | 98.1% (active) | 108% (active) | 1.9% (inactive) | 102% (active) | 123% (active) | 87.3% (active) | -1.33% (inactive)
5 | CCCCCC(C)N (stereo unspecified) | 115% (inactive) and 42.4% (inactive) | 77.1% and 86.1% | 1.8% (inactive) | 3.7% | 3.3% (inactive) | 11.8% (inactive) | 4.3% (inactive) | 0% (inactive) | -3.73% (inactive) | -37.6% (inactive) | 1.5% (inactive) | -7.17% (inactive)
6 | OCc1ccccc1O | 91.8% (inactive) and 36.5% (inactive) | 78.7% and 97.3% | 0.4% (inactive) | 1.3% | -0.1% (inactive) | -7.2% (inactive) | 19.2% (inactive) | -0.3% (inactive) | -6.03% (inactive) | -5.8% (inactive) | -17.8% (inactive) | -10.9% (inactive)
7 | CCN1CCCC(OC(=O)C(c2ccccc2)c2ccccc2)C1 (stereo unspecified) | 78.7% (inactive) and 105% (inactive) and 40.1% (inactive) | 75.6% and 65.9% and 85.9% | 0.6% (inactive) | 2.6% | 133% (active) | 3.4% (inactive) | 18.5% (inactive) | 1.3% (inactive) | 68.8% (active) | 71.6% (active) | 46.5% (inactive) | -9.18% (inactive)
8 | CC1(C)S[C@@H]2[C@H](NC(=O)C(C(=O)O)c3ccccc3)C(=O)N2[C@H]1C(=O)O (stereo partly specified) | 87.5% (inactive) and 61.7% (inactive) | 75.2% and 98.9% | -0.3% (inactive) | -0.3% | -0.6% (inactive) | -17.4% (inactive) | -10.8% (inactive) | -0.3% (inactive) | -4.4% (inactive) | -13% (inactive) | -17.8% (inactive) | -9.55% (inactive)
9 | CCCCCCc1ccc(O)cc1O | 87.3% (inactive) and 55.4% (inactive) | 71.9% and 91.6% | 7.5% (inactive) | 2.1% | 9.8% (inactive) | 65.4% (active) | 30.7% (inactive) | 4.2% (inactive) | 41.8% (inactive) | 84.1% (active) | 56.2% (active) | -8.5% (inactive)
10 | CCC(=O)O[C@H]1[C@H](O[C@@H]2[C@@H](C)[C@H](O[C@H]3C[C@@](C)(OC)[C@@H](O)[C@H](C)O3)[C@@H](C)C(=O)O[C@H](CC)[C@@](C)(O)[C@H](O)[C@@H](C)C(=O)[C@H](C)C[C@@]2(C)O)O[C@H](C)C[C@@H]1N(C)C | 85.6% (inactive) and 40.4% (inactive) | 67.9% and 93.1% | 0.6% (inactive) | -0.8% | -1.7% (inactive) | -28.1% (inactive) | 5.5% (inactive) | -0.1% (inactive) | 3.15% (inactive) | 13.9% (inactive) | -12.4% (inactive) | 1.5% (inactive)
11 | CC(=O)[C@@]1(O)CC[C@H]2[C@@H]3C[C@H](C)C4=CC(=O)C=C[C@]4(C)[C@@]3(F)[C@@H](O)C[C@@]21C | 127% (inactive) | 102% | 2.3% (inactive) | 0.2% | -1.1% (inactive) | -45.9% (inactive) | -16% (inactive) | -0.3% (inactive) | -1.33% (inactive) | -18.3% (inactive) | -7.2% (inactive) | 15.2% (inactive)
12 | CC(N)CCCC(C)(C)O (stereo unspecified) | 31.8% (inactive) and 120% (inactive) and 114% (inactive) | 50.3% and 90.2% and 93.5% | 2.3% (inactive) | 1.6% | 0.6% (inactive) | -36.1% (inactive) | -13.2% (inactive) | -1.9% (inactive) | -2.33% (inactive) | 13% (inactive) | -0.1% (inactive) | -2.18% (inactive)
13 | CCOC(=O)n1ccn(C)c1=S | 106% (inactive) and 140% (inactive) and 85.8% (inactive) | 108% and 84.5% and 77.4% | 0.6% (inactive) | -0.4% | 0.6% (inactive) | -40.3% (inactive) | 10.6% (inactive) | 0.3% (inactive) | -5.63% (inactive) | 6.5% (inactive) | 5.3% (inactive) | 2.95% (inactive)
14 | COc1cc([C@H]2Oc3cc([C@H]4Oc5cc(O)cc(O)c5C(=O)[C@@H]4O)ccc3O[C@@H]2CO)ccc1O | 75.8% (inactive) | 93% | 3.7% (inactive) | 0.8% | 1.8% (inactive) | -35.4% (inactive) | 4.2% (inactive) | 2.1% (inactive) | 18.7% (inactive) | 16.2% (inactive) | -3.4% (inactive) | 9.07% (inactive)
15 | NS(=O)(=O)c1cc2c(cc1Cl)NC(CSCc1ccccc1)=NS2(=O)=O | 72.5% (inactive) and 98.3% (inactive) and 56.3% (inactive) | 97% and 76.2% and 98.6% | -0.6% (inactive) | 0.7% | 0% (inactive) | -14.2% (inactive) | 5% (inactive) | 0.4% (inactive) | -3.3% (inactive) | 0.9% (inactive) | -17.1% (inactive) | -3.14% (inactive)
16 | C/C=C/c1ccc(OC)cc1 | 163% (inactive) and 38.2% (inactive) and 65% (inactive) | 88.5% and 100% and 126% | -1.7% (inactive) | 2.3% | 1.3% (inactive) | -5.7% (inactive) | 6.2% (inactive) | -1.8% (inactive) | 10.8% (inactive) | 20.9% (inactive) | -3.2% (inactive) | 6.64% (inactive)
17 | Oc1ccc(Cl)c2cccnc12 | 109% (inactive) and 39.2% (inactive) | 67.1% and 81.7% | 26.2% (inactive) | 2.1% | -2.1% (inactive) | 57.1% (active) | 11.9% (inactive) | -5.7% (inactive) | 32.7% (inactive) | 84.4% (active) | 43.6% (inactive) | 10.3% (inactive)
18 | CC(C(=O)O)c1ccc2c(c1)[nH]c1ccc(Cl)cc12 (stereo unspecified) | 138% (inactive) and 52% (inactive) | 73.1% and 91.7% | -0.6% (inactive) | 1.1% | 0.1% (inactive) | 6.1% (inactive) | 17.9% (inactive) | 4.6% (inactive) | 1.67% (inactive) | 36% (inactive) | 14.1% (inactive) | -6.34% (inactive)
19 | CCOC(=O)NNc1nncc2ccccc12 | 44.2% (inactive) and 101% (inactive) and 89.6% (inactive) | 43.6% and 65.7% and 90.2% | 3.8% (inactive) | 5.1% | 3.7% (inactive) | 0.3% (inactive) | -6.6% (inactive) | -0.3% (inactive) | -0.97% (inactive) | 9.4% (inactive) | 6.7% (inactive) | -20.7% (inactive)
20 | CN(C)/N=N/c1nc[nH]c1C(N)=O | 56% (inactive) and 17.1% (inactive) | 91.9% and 74% | 1.8% (inactive) | -1.7% | 1.8% (inactive) | -107% (inactive) | 85.4% (active) | -1.3% (inactive) | -2.45% (inactive) | 34.5% (inactive) | -4.2% (inactive) | -2.23% (inactive)
21 | CCN1CCN(C(=O)N[C@@H](C(=O)N[C@@H]2C(=O)N3C(C(=O)O)=C(CSc4nnnn4C)CS[C@H]23)c2ccc(O)cc2)C(=O)C1=O | 48.8% (inactive) and 79.5% (inactive) and 21.1% (inactive) | 114% and 80.3% and 69% | -0.5% (inactive) | -1.5% | 1.3% (inactive) | 6.1% (inactive) | -32.8% (inactive) | 5.2% (inactive) | -2.2% (inactive) | 8.6% (inactive) | 3.3% (inactive) | 16.7% (inactive)
22 | CC(C)NCC(O)c1ccc2ccccc2c1 (stereo unspecified) | 115% (inactive) and 166% (inactive) and 45.3% (inactive) | 75% and 89% and 106% | 0.7% (inactive) | -1.4% | 9.8% (inactive) | 6.6% (inactive) | -11.2% (inactive) | 1.5% (inactive) | 26.4% (inactive) | 20.9% (inactive) | 19.4% (inactive) | 8.21% (inactive)
23 | CC(=O)OCC1=C(C(=O)O)N2C(=O)[C@@H](NC(=O)CSc3ccncc3)[C@H]2SC1 | 79.7% (inactive) and 64.8% (inactive) | 79.3% and 105% | -0.8% (inactive) | 1.1% | 0.9% (inactive) | 14.8% (inactive) | -9.7% (inactive) | -1.1% (inactive) | 5.07% (inactive) | 13.8% (inactive) | -15.1% (inactive) | 3.03% (inactive)
